The values below come from PubChem BioAssay (NCATS).

Active and inactive are the calls of the source. Entries that show only a call come without a potency. The call rests on the fitted dose curve; in most records, active means well fitted activation curve with a large enough effect; inconclusive means small, poorly fitted or top-dose-only effect; inactive means flat fitted curve, though single readings scatter.

This test can be described thus: Confirmation and Secondary Assay for Modulators of Hemoglobin Beta Chain Splicing at IVS2 654 locus (AID 910).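 Further: HeLa cells stably carrying EGFP split by mutant beta-globin IVS2-654 intron.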 The following applies: HeLa EGFP-654 splicing reporter, GFP fluorescence, 48 h; series mostly up to 38.3 µM. An excerpt:
NIH Chemical Genomics Center [NCGC] NIH Molecular Libraries Screening Centers Network [MLSCN] MLSCN Grant: 1 X01 MH080684-01 PI Name: Dr. Ryszard Kole NCGC Assay Overview: Modulation of Alternative Splicing as Therapy Abnormal splicing is associated with a number of diseases, including cancer and genetic diseases such as cystic fibrosis, muscular dystrophy and beta-thalassemia. Alteration of disease associated splicing patterns provides a promising target for treatment. […] Mutations in the second intron of the b-globin gene at positions 654 or 705 are clinically relevant and cause mis-splicing which results in an out of frame gene product. […] EGFP-654 HeLa Cells as screen system. HeLa cell lines were stably transfected with a construct in which the EGFP (enhanced green fluorescent protein) cDNA was interrupted by the second intron of the beta-globin gene (IVS2-654). The ISV2 intron contains mutations which cause mis-splicing of EGFP and premature termination of EGFP which results in a nonfluorescent protein product. […] Expression of the transgene was driven by the CMV promoter. We concluded that a low molecular weight compound, which restored correct splicing of intron 2 would also generate functional EGFP protein, resulting in a fluorescent signal. Thus, the HeLa cells that express the EGFP-654 construct can be used for high throughput screening of a chemical library.
NCGC Assay Protocol Summary: Confirmatory Screening. Freshly thawed HeLa EGFP-654 cells were seeded in 5 ul of optimem media (Invitrogen) containing 2 % fetal calf serum (Hyclone) and 1x penicillin/streptomycin (Invitrogen) at a concentration of 500 cells per well in 1536-well plates. Cells were incubated overnight at 37C in 5% CO2. The next day, cells were treated with DMSO, 500 nM antisense ISV2 654 PNA control oligo, or library compound and allowed to grow at 37C in 5% CO2 for 2 days. The PNA oligo blocked the mutation site in the intron and allowed proper (wild type) splicing to occur, resulting in full length EGFP expression and also allowed for optimization of the assay parameters. Plates were read in the Acumen Explorer (TTP Labtech) using 488 nm laser excitation and 500-520 nm emission PMT filter in a 1 x 8 uM capture mode. Fluorescnet objects ranging in size from 5 to 250 uM were measured and the total peak GFP intensity for each well was used for data analysis. Keywords: Thalassemia, beta-thalassemia, beta-globin, EGFP, ISV2 654, ISV2 705, SSO, PNA, antisense, splicing, MLSMR, MLSCN, NIH Roadmap, qHTS, NCGC
`COCCNc1ncnc2ccc(-c3ccccc3CN(C)C)cc12`: the Potency result is “inactive”.

Regarding `O=C1C=CC2=C3c4cc(O)c(O)cc4CC3(O)COC2=C1O` (stereo not given), the Potency entry was “inactive”.

Consider `Cc1ccccc1-c1nc(-n2ccnc2)c2ccccc2n1`, for which the Potency entry is “inactive”.

`COS(C)(=O)=O`: the Potency result is “inactive”.

As to `N#Cc1cccc(-c2nc(Nc3ccccc3)c3ccccc3n2)c1`, the Potency entry was “inactive”.

For the molecule `Cc1cnc(CNc2nc(-c3ccc4c(c3)OCO4)nc3ccccc23)cn1`, the Potency entry is “inactive”.

Take `C[C@@](N)(Cc1ccc(O)c(O)c1)C(=O)O`: the Potency entry was “inactive”.

`COc1ccccc1CNc1ccnc(-c2ccccc2C(F)(F)F)n1`: the Potency entry was “inactive”.

For the molecule `CO/N=C(/C(=O)NC1C(=O)N2C(C(=O)O)=C(CSc3nc(=O)c(O)nn3C)CSC12)c1csc(N)n1` (stereo not given), the Potency result is “inactive”.

Consider `Cc1ccccc1-c1cncnc1NC1CCNCC1`, for which the Potency entry was “inactive”.

For the molecule `C=C[C@](C)(O)CCC=C(C)C`, the Potency entry was “inactive”.

Consider `CC(=O)NCCNc1ncnc2ccc(-c3ccc(C(=O)N(C)C)cc3)cc12`, for which the Potency result is “inactive”.

Consider `COc1ccccc1-c1nc(NCCNC(C)=O)c2ccccc2n1`, for which the Potency result was “inactive”.

For `C=CCc1ccc(OC(=O)c2ccccc2)c(OC)c1`, the Potency result is “inactive”.

In the case of `N#Cc1cccc(-c2nc(Nc3ccncc3)c3ccccc3n2)c1`, the Potency result is “inactive”.

For `CCC(=O)OC1CCC2C3CCc4cc(O)ccc4C3CC[C@]12C` (stereo not given in full), the Potency entry was “inactive”.

As to `CNc1nc(-c2ccccc2C(F)(F)F)nc2ccccc12`, the Potency entry is “inactive”.

In the case of `Cc1cccc(CNc2cc(-c3ccoc3)ncn2)c1`, the Potency entry is “inactive”.

As to `Cc1cccc(CNc2cc(-c3cccc(C#N)c3)ncn2)c1`, the Potency result was “inactive”.

As for `COC(=O)c1c(C)cc(OC(=O)c2c(C)cc(O)c(C=O)c2O)c(C)c1O`, the Potency entry is “inactive”.

Turning to `COc1ccc2[nH]cc(CCNc3nc(-c4cccc(NS(C)(=O)=O)c4)nc4ccccc34)c2c1`, the Potency entry was “inactive”.

In the case of `CS(=O)(=O)Nc1cccc(-c2nc(NCc3cccs3)c3ccccc3n2)c1`, the Potency result was “inactive”.

For the molecule `N#Cc1ccccc1-c1cncnc1NCc1cccnc1`, the Potency result was “inactive”.

As for `COc1cc(-c2coc3cc(OCc4ccccc4)c(OC)c(O)c3c2=O)cc(O)c1OC`, the Potency result is “inactive”.

As to `CN1CCN(c2ccnc(-c3cccc(NS(C)(=O)=O)c3)n2)CC1`, the Potency result was “inactive”.

As for `CC(C)(S)[C@H](N)C(=O)O`, the Potency entry is “inactive”.

As to `Cc1cnc(CNc2ccnc(-c3ccc(N(C)C)cc3)n2)cn1`, the Potency entry was “inactive”.

As to `CN(C)C(=O)c1ccc(-c2ccc3ncnc(NCc4cccnc4)c3c2)cc1`, the Potency entry is “inactive”.

In the case of `Cc1cnc(CNc2ncnc3ccc(-c4ccccc4CN(C)C)cc23)cn1`, the Potency result is “inactive”.

For `Cc1noc(C)c1-c1nc(N2CCOCC2)c2ccccc2n1`, the Potency result is “inactive”.

Regarding `CN(C)Cc1ccccc1-c1nccc(NCc2cccs2)n1`, the Potency result is “inactive”.

As for `CCCCCC/C=C\CCCCCCCc1cccc(O)c1C(=O)O`, the Potency entry was “inactive”.

As for `COc1ccc2c(c1)OC/C(=C/c1ccc(O)c(O)c1)C2=O`, the Potency entry is “inactive”.

For the molecule `CN1CCN(c2nc(-c3cccc(NS(C)(=O)=O)c3)nc3ccccc23)CC1`, the Potency result is “inactive”.

Turning to `CN(C)Cc1ccccc1-c1nccc(NC2CC2)n1`, the Potency entry was “inactive”.

As for `CN(Cc1ccco1)c1ccnc(-c2ccoc2)n1`, the Potency result is “inactive”.

Consider `COc1cc(O)c(C(=O)/C=C/c2ccc(OC)c(O)c2)c(OC)c1`, for which the Potency entry was “inactive”.

Consider `NCC1OC(n2cnc3c(=O)[nH]c(N)nc32)C(O)C1O` (stereo not given), for which the Potency result was “inactive”.

Take `CN(C)c1ccc(-c2nc(N(C)C)c3ccccc3n2)cc1`: the Potency result was “inactive”.

`CN(C)Cc1ccccc1-c1cncnc1NC1CC1`: the Potency entry was “inactive”.
